From the supplement of paper PMC10849652 come the findings set out here.

Targets with a hit are over-represented here; the source holds about 7,900 in all. About 0.6% of all pairs of compound and target were hits. Values without a mark were called inactive.

Chain of UniProt Q8N0T1 (Q8N0T1 whole entry, looked up): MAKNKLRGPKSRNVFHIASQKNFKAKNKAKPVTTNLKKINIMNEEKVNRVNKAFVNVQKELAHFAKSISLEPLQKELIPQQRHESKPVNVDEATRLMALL
Chain of UniProt O95486 (O95486 whole entry, looked up): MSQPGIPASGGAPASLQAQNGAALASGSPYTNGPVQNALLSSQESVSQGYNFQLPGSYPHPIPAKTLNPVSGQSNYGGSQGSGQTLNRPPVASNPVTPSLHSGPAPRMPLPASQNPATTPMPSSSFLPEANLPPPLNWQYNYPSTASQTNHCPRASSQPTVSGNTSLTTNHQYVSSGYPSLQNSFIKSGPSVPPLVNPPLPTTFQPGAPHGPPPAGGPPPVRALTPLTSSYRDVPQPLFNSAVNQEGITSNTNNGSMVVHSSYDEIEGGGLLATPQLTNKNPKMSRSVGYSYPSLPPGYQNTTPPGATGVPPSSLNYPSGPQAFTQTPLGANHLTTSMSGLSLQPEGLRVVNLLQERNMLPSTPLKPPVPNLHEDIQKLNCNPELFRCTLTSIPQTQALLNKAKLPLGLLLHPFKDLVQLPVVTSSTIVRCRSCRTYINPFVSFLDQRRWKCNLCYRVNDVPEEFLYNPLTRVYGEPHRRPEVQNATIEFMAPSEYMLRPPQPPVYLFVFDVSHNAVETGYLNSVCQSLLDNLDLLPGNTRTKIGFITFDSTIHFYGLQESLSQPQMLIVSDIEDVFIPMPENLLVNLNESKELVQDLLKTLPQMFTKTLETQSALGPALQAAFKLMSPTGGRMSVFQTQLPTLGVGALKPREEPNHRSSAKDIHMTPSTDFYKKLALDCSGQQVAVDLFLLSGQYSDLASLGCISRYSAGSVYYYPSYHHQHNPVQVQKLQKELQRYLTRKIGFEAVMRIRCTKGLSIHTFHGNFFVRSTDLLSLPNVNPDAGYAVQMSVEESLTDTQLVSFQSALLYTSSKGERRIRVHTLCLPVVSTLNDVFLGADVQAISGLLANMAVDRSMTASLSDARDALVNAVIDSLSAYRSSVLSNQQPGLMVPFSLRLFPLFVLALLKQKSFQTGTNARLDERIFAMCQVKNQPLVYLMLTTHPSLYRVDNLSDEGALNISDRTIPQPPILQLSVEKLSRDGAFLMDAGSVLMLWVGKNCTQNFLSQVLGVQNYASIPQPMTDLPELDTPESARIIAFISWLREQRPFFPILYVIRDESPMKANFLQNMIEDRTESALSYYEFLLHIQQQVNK
Chain of UniProt Q9BXP2 (Q9BXP2 whole entry, looked up): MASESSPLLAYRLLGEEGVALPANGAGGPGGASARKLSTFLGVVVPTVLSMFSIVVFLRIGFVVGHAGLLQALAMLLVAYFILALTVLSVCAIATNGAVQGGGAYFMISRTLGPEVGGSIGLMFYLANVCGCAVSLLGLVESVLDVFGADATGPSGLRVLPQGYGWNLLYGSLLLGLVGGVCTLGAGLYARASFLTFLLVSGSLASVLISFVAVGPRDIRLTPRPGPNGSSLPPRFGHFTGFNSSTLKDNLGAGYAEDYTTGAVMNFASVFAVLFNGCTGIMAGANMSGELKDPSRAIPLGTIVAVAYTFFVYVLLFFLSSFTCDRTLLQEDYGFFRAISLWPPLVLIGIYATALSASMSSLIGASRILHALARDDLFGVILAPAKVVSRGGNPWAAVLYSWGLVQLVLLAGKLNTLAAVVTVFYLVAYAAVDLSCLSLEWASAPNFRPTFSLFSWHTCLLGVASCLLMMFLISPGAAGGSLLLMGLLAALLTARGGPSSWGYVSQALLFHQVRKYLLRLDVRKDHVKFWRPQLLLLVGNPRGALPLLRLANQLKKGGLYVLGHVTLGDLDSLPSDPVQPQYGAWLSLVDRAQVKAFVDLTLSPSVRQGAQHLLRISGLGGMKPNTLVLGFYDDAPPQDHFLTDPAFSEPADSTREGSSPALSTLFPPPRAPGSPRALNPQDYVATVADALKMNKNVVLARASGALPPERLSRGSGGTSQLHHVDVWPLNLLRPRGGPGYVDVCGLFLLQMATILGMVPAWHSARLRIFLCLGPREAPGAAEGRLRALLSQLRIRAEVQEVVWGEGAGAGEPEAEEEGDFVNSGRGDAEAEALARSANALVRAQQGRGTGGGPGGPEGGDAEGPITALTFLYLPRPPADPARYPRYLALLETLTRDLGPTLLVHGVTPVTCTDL
Chain of UniProt Q6NUM9 (Q6NUM9 whole entry, looked up): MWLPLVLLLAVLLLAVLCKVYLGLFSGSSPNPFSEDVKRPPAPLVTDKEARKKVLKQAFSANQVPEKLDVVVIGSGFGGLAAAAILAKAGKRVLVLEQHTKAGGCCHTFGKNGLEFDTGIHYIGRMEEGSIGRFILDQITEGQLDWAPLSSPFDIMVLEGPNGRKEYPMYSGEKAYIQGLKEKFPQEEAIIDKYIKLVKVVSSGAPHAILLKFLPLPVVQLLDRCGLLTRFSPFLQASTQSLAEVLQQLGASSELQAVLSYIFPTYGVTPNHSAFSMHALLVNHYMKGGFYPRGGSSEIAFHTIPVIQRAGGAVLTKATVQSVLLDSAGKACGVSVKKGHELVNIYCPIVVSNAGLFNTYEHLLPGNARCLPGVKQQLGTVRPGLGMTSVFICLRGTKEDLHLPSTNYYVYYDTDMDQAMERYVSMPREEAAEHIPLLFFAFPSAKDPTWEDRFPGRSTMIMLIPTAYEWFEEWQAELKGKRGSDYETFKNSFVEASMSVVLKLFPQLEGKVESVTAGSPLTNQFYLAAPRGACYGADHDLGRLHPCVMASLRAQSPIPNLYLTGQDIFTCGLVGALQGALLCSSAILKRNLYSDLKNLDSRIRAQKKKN
Chain of UniProt Q9UKL0 (Q9UKL0 whole entry, looked up): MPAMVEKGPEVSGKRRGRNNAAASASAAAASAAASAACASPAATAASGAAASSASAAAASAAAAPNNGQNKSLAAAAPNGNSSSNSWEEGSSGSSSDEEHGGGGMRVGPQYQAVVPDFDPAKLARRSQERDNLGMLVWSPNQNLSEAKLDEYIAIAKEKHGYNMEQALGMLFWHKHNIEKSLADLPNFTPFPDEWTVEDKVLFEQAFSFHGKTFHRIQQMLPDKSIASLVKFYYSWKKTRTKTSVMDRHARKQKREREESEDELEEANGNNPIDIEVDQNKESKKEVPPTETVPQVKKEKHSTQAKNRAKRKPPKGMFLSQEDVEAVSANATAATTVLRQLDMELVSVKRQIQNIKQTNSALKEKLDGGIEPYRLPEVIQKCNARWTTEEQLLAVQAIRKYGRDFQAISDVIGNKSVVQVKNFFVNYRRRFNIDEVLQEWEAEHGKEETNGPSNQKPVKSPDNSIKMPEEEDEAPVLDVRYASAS
Chain of UniProt Q7L099 (Q7L099 whole entry, looked up): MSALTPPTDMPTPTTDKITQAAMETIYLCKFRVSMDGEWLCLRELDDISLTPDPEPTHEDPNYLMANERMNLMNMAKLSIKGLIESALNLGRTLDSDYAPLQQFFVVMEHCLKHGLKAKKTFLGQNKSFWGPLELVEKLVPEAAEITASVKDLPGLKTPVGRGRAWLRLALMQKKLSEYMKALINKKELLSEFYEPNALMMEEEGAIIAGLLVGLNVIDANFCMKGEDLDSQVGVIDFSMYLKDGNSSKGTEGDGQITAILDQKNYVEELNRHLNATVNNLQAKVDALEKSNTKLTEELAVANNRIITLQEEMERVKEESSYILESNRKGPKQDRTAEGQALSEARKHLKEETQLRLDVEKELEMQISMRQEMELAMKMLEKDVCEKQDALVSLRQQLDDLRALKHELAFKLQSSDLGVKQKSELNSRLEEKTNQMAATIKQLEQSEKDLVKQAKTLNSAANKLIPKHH
Chain of UniProt O94979 (O94979 whole entry, looked up): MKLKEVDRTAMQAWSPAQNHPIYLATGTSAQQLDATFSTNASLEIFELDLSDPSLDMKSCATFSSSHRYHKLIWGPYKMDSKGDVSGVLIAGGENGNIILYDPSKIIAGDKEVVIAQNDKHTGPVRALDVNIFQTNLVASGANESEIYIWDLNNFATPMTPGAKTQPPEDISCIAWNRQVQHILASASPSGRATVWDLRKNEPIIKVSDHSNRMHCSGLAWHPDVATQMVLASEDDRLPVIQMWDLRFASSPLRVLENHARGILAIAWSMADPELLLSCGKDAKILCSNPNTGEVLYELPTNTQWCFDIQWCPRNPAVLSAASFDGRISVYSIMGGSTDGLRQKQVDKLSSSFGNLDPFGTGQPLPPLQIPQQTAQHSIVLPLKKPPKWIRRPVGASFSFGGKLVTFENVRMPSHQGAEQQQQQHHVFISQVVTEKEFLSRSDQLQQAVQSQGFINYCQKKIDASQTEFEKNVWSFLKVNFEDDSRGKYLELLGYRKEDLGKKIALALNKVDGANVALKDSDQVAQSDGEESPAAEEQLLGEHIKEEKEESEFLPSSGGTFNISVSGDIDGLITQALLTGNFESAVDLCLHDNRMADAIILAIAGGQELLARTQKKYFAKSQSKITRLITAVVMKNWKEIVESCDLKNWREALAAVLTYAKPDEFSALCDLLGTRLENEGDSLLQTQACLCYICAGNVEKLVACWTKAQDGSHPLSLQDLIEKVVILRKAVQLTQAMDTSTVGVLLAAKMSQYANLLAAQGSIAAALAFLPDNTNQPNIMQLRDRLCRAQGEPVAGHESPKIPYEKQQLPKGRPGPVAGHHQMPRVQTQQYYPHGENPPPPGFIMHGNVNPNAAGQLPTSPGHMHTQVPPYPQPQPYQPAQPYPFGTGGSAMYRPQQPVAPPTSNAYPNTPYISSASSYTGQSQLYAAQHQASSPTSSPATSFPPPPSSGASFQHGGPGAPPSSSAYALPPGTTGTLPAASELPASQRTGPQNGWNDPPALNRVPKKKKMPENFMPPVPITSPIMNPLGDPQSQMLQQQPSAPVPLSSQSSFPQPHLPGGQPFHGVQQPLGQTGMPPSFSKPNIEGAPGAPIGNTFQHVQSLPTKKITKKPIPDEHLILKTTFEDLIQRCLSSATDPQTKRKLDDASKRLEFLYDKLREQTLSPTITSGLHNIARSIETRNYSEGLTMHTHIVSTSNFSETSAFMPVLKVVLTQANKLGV
Chain of UniProt O14796 (O14796 whole entry, looked up): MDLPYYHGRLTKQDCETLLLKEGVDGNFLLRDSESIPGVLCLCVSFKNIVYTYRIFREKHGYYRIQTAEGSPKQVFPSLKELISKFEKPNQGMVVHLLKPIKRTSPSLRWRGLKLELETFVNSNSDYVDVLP

Compound in the first assay: CCn1cc(-c2ccnc3[nH]c(-c4cccc(CN(C)C)c4)cc23)c(-c2ccc(NC(=O)N(C)C)cc2)n1
Nature of the assay: log2 fold change, soluble protein after heating vs DMSO (PISA); higher = thermal stabilisation; K562 cells, 10 uM, 30 min; active = over 0.2 and 3.5 SD of the protein, either way, in both replicates (recomputed). The method in brief: (§1)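 Soluble protein was defined as the supernatant after 21,000xg for 90 min. It came from K562 cells at 2×10^6 cells/mL given 10 μM compound for 30 min, heated in aliquots for 3 min across 48°C-58°C, pooled, and extracted in PBS with 0.5% NP-40 at 4°C, and was quantified by TMTpro 16plex LC-MS/MS with equalised channel sums. Thermal stability against control samples, from duplicates, is reported as log2 fold change.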
For the target RUFY3 isoform 3 (UniProt Q7L099), the log2 fold change is 0.079.

As for RETSAT (UniProt Q6NUM9), the log2 fold change is -0.012.

Turning to SEC31A (UniProt O94979), the log2 fold change is 0.018.

As to RBIS (UniProt Q8N0T1), the log2 fold change is 0.075.

Consider SLC12A9 (UniProt Q9BXP2), for which the log2 fold change is -0.016.

As to RNF167 (UniProt Q9H6Y7), the log2 fold change is 0.057.

Turning to RCOR1 (UniProt Q9UKL0), the log2 fold change was -0.033.

SEC24A (UniProt O95486): the log2 fold change was 0.003.

Compound in another assay: CN(C)CC(=O)Nc1ccc2[nH]c(=O)c3ccccc3c2c1
The description is as above. The method in brief:
as §1
Take SCAMP2 (UniProt H3BUB6): the log2 fold change is -0.201.

As to SIK3 (UniProt H0Y4E8), the log2 fold change is -0.111.

As for SCG3 (UniProt Q8WXD2), the log2 fold change is -0.099.

In the case of RCOR3 isoform 3 (UniProt Q9P2K3), the log2 fold change was 0.038.

Consider SCAF8 isoform 2 (UniProt Q9UPN6), for which the log2 fold change was 0.1.

Take SASH1 (UniProt O94885): the log2 fold change was 0.042.

SCAMP2 (UniProt O15127): the log2 fold change is 0.061.

For the target RBBP6 (UniProt Q7Z6E9), the log2 fold change is 0.024.

RAF1 isoform 2 (UniProt P04049): the log2 fold change was 0.028.

Consider RPS6KA3 (UniProt P51812), for which the log2 fold change is 0.016.

In the case of RBM39 (UniProt Q14498), the log2 fold change is 0.013.

RPAIN isoform 8 (UniProt Q86UA6): the log2 fold change is -0.076.

RALY (UniProt Q9UKM9): the log2 fold change is 0.001.

ROCK1 (UniProt Q13464): the log2 fold change is -0.011.

As for RECQL (UniProt P46063), the log2 fold change was 0.016.

Take SH3GLB2 (UniProt Q9NR46): the log2 fold change was 0.033.

Regarding RAB9A (UniProt P51151), the log2 fold change was 0.034.

Turning to RAD50, A0A494C0Y7, the log2 fold change is 0.055.

Turning to SH2D1B (UniProt O14796), the log2 fold change is -0.025.

With SLBP (UniProt Q14493), the log2 fold change is -0.003.

As to SERINC1 (UniProt Q9NRX5), the log2 fold change is -0.023.

Turning to RAB3IL1 (UniProt E9PK89), the log2 fold change is 0.035.

For the target RAP2C (UniProt Q9Y3L5), the log2 fold change is 0.052.

On to SCO2 (UniProt O43819), for which the log2 fold change is 0.039.

As for RUFY3 isoform 3 (UniProt Q7L099), the log2 fold change was 0.011.

In the case of RETSAT (UniProt Q6NUM9), the log2 fold change was 0.036.

In the case of SEC31A (UniProt O94979), the log2 fold change was 0.046.

Regarding RBIS (UniProt Q8N0T1), the log2 fold change was -0.108.

SLC12A9 (UniProt Q9BXP2): the log2 fold change was -0.02.

RNF167 (UniProt Q9H6Y7): the log2 fold change was -0.008.

Take RCOR1 (UniProt Q9UKL0): the log2 fold change is 0.006.

As to SEC24A (UniProt O95486), the log2 fold change is 0.065.
